Among the data in PubChem BioAssay (NCI) are growth inhibition values, retold here.

Assay [1] can be described thus: NCI Yeast Anticancer Drug Screen. Data for the rad50 strain (AID 155).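 Further: 0% = growth of vehicle-only cultures of the same strain.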 Particulars: S. cerevisiae rad50 strain growth inhibition; at 50.0 µM; hits give high values. A digest of the protocol: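 Inhibition values express reduced yeast growth in compound-treated cultures relative to vehicle-treated controls.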
Assay [2] in a line: NCI Yeast Anticancer Drug Screen. Data for the mec2-1 strain (AID 157). To be noted: S. cerevisiae mec2-1 strain, at 50.0 µM, hits give high values. A digest of the protocol:
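Growth inhibition is read against vehicle-treated controls after compound exposure of the mec2-1 yeast strain, which is defective in DNA damage repair or cell cycle control.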

Assay [3] in a line: NCI Yeast Anticancer Drug Screen. Data for the sgs1 mgt1 strain (AID 161).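 Further: 0% = growth of cultures given vehicle only.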 To be noted: S. cerevisiae sgs1 mgt1 strain, at 50.0 µM, hits give high values. A digest of the protocol: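 Yeast cells carrying a defined DNA-repair defect were exposed to test compounds. Growth inhibition was measured relative to vehicle-treated controls.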
Assay [4] is described as follows: NCI Yeast Anticancer Drug Screen. Data for the cln2 rad14 strain (AID 165).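 Further: 0% = growth equal to vehicle treated cultures.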 Particulars: S. cerevisiae cln2 rad14 strain, at 50.0 µM, hits give high values. A digest of the protocol: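 Growth inhibition, relative to vehicle-treated controls, is the read-out. The test organism is a yeast strain with defined genetic alterations, cln2 rad14.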
A short description of assay [5]: NCI Yeast Anticancer Drug Screen. Data for the bub3 strain (AID 167). To be noted: S. cerevisiae bub3 mutant strain, at 50.0 µM, hits give high values. A digest of the protocol:
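Steps: expose the mutant yeast strain to compound; grow alongside vehicle-treated cultures; measure growth; express inhibition against the vehicle cultures.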

Assay [6] can be described thus: NCI Yeast Anticancer Drug Screen. Data for the mlh1 rad18 strain (AID 175). Particulars: S. cerevisiae mlh1 rad18 strain growth inhibition; at 50.0 µM; hits give high values. A digest of the protocol:
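Cells of a genetically altered yeast strain, deficient in DNA damage repair, were treated with compound. Their growth was then compared with that of vehicle-treated cultures to give inhibition.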

Compounds without any hit were thinned out: in the full panel of roughly 79,000, 15% have a hit. A number with no mark means an inactive call. Calls of active or inactive are those of the source. No stated cut-off is given here; in the data, active means growth inhibition above about 70%; inactive means the rest.

Take `CC1(C)OC2COC(c3[nH]nc4c(=O)[nH]c(=O)[nH]c34)C2O1` (stereo unspecified): the growth inhibition was 1.1% in assay [1]; -5.65% in assay [2]; -26.9% in assay [3]; -20.8% in assay [4]; -64.3% in assay [5]; -5% in assay [6].
For `COc1cc(C=Nc2ccc3c(c2)OCO3)ccc1OC(=O)c1ccccc1`, the growth inhibition in assay [1] was 5.3%; in assay [2], 7.6%; in assay [3], 8.35%; in assay [4], 8.25%; in assay [5], 12.9%; in assay [6] it was -5.5%.
For the compound `S=C1NC(c2ccccc2)Nc2ccccc21` (stereo unspecified), the growth inhibition in assay [1] was 6.5%; in assay [2], 15.9%; in assay [3], -5.5%; in assay [4] it was -40.3%; in assay [5], -12.9%; in assay [6], 3.75%.
As to `Cc1nc2ccccc2c(=O)n1C(C)(C)CCl`, the growth inhibition is 10.1% in assay [1]; 30.6% in assay [2]; 11.1% in assay [3]; -14.7% in assay [4]; 30.3% in assay [5]; 19.9% in assay [6].
`Cc1cncc(C)c1P(=O)(O)O`: the growth inhibition in assay [1] is -10.3%; in assay [2] it was -6.1%; in assay [3], -9.05%; in assay [4], -19.8%; in assay [5], 3.55%; in assay [6], 3.65%.
For `CC(C=O)CCC(C)(O)C=O` (stereo unspecified), the growth inhibition in assay [1] is -9.4%; in assay [2], -7.8%; in assay [3], -7%; in assay [4] it was 8.65%; in assay [5], -10.5%; in assay [6], 1.45%.
Turning to `ClCCn1nc2c(c1-c1ccccc1)CCc1ccccc1-2`, the growth inhibition in assay [1] is -8%; in assay [2], -1.05%; in assay [3], -10.4%; in assay [4], -19.4%; in assay [5], 11.1%; in assay [6], -2.85%.
For the compound `CCN(CC)CC1c2ccccc2C(CNc2ccccc2)N1C` (stereo unspecified), the growth inhibition was 4.5% in assay [1]; 29.4% in assay [2]; -10.1% in assay [3]; 14.2% in assay [4]; 5.65% in assay [5]; 7.65% in assay [6].
`N#Cc1ccc(/C=N\NC(=O)CCSCCC(=O)N/N=C/c2ccc(C#N)cc2)cc1`: the growth inhibition in assay [1] is 13.2%; in assay [2], 24.9%; in assay [3] it was 7.65%; in assay [4], 18.4%; in assay [5] it was 13.1%; in assay [6] it was 7.45%.
For `C[N+]1(C)C/C(=C\c2ccc(O)cc2)C(=O)/C(=C/c2ccc(O)cc2)C1`, the growth inhibition in assay [1] was -0.75%; in assay [2], -16.3%; in assay [3], 4.05%; in assay [4] it was -6%; in assay [5], -9.75%; in assay [6], -14.2%.
Regarding `c1cc2c(cc1CC1CO1)OCO2` (stereo unspecified), the growth inhibition in assay [1] is -12.2%; in assay [2], -11.7%; in assay [3] it was 0.85%; in assay [4] it was -18.4%; in assay [5], -22.5%; in assay [6] it was 15%.
In the case of `CNC(=S)SSSC(=S)NC`, the growth inhibition is 13.1% in assay [1]; -1.9% in assay [2]; 1.8% in assay [3]; 2.55% in assay [4]; -10.3% in assay [5]; 5.55% in assay [6].
`Cc1ccc2nc(Nc3ccc(Cl)cc3)cc(C(O)C3CCCCN3)c2c1` (stereo unspecified): the growth inhibition in assay [1] is 99.5% (active); in assay [2], 99.8% (active); in assay [3], 99.7% (active); in assay [4] it was 99.2% (active); in assay [5], 88.8% (active); in assay [6], 99.5% (active).
`COC(C(N)=O)c1ccccc1` (stereo unspecified): the growth inhibition in assay [1] is -9.8%; in assay [2] it was -11.3%; in assay [3] it was -16.4%; in assay [4], -8%; in assay [5], 8.7%; in assay [6] it was -3.45%.
Consider `Cc1ccccc1N(CCC#N)C1=NN(C(=O)CC(=O)Nc2ccc(Cl)cc2)C(c2ccccc2)C1` (stereo unspecified), for which the growth inhibition is 6.35% in assay [1]; -9.05% in assay [2]; -0.2% in assay [3]; 15% in assay [4]; -16.1% in assay [5]; -5.35% in assay [6].
Take `CN(N)C(=O)NCCCl`: the growth inhibition in assay [1] is -9.1%; in assay [2] it was -4.6%; in assay [3] it was 8.25%; in assay [4] it was 13.4%; in assay [5], -28%; in assay [6], -1.8%.
Regarding `CCC(C)CCC(=O)OCC(=O)c1ccc(-c2ccccc2)cc1` (stereo unspecified), the growth inhibition in assay [1] is 13.7%; in assay [2] it was -18.9%; in assay [3], 14.8%; in assay [4], -13.5%; in assay [5], 7%; in assay [6], 5.75%.
As to `Cc1ncc([N+](=O)[O-])n1CCNCCCn1ccnc1[N+](=O)[O-]`, the growth inhibition is -9.9% in assay [1]; -7.25% in assay [2]; -17.4% in assay [3]; -9.3% in assay [4]; -9.7% in assay [5]; -44% in assay [6].
Consider `CCOC(=O)c1ccc(Nc2nc3cc(C(F)(F)F)ccc3nc2C(=O)OCC)cc1`, for which the growth inhibition in assay [1] was -31.2%; in assay [2], -10.9%; in assay [3] it was -31.9%; in assay [4], -19.4%; in assay [5], -11.7%; in assay [6] it was -19.6%.
As to `CNCSc1ccccc1`, the growth inhibition is -6.6% in assay [1]; -19.9% in assay [2]; -1.75% in assay [3]; -11.6% in assay [4]; -30.1% in assay [5]; -1.45% in assay [6].
For the compound `NS(=O)(=O)c1ccc(NC(=O)CC(=O)c2ccccc2)cc1`, the growth inhibition is -57.4% in assay [1]; -32.7% in assay [2]; -36% in assay [3]; 0.35% in assay [4]; -25.6% in assay [5]; -38% in assay [6].
